# Experimental data: PubChem BioAssay (EPA / NIEHS)
# The source made the active and inactive calls. The calls were made as follows: active = hit-call score of the fitted dose curve at least 0.9, where 1 is the maximum; inactive = score below 0.9.
# Target: Hypoxia-inducible factor 1-alpha (Homo sapiens) (UniProt Q16665)
# Assay: ATG_HIF1a_CIS: Attagene CIS-FACTORIAL HepG2 Assay for human Hypoxia Inducible Factor 1 (HIF1A) (AID 2282951)
# Conditions: HepG2 Attagene cis-factorial HIF1a reporter transcription; actives raise or lower the signal
# Protocol: ATG_CIS is a cell-based, multiplexed-readout assay that uses HepG2, a human liver cell line, with measurements taken at 24 hours after chemical dosing in a 24-well plate.ATG_HIF1a_CIS is one of 52 assay component(s) measured or calculated from the ATG_CIS assay. It is designed to make measurements of mRNA induction, a form of inducible reporter, as detected with fluorescence intensity signals by Reverse transcription polymerase chain reaction (RT-PCR) and Capillary electrophoresis technology.Data from the assay component ATG_HIF1a_CIS was analyzed into 1 assay endpoint. This assay endpoint, ATG_HIF1a_CIS, was analyzed with bidirectional fitting relative to DMSO as the negative control and baseline of activity. Using a type of inducible reporter, measures of mRNA for gain or loss-of-signal activity can be used to understand the reporter gene at the transcription factor-level as they relate to the gene HIF1A. Furthermore, this assay endpoint can be referred to as a primary readout, because this assay has produced multiple assay endpoints where this one serves a reporter gene function. To generalize the intended target to other relatable targets, this assay endpoint is annotated to the dna binding intended target family, where the subfamily is basic helix-loop-helix protein.
# Human liver HepG2 cells are transiently transfected with multiple reporter transcription units (MRTUs) in 6-well plates using FuGene 6 reagent (Roche; 3 ml FuGene/1 mg DNA). The MRTU constructs are regulated by a cis-regulating element (promoter). […] A major difference between the CIS and TRANS system is that in CIS activities of endogenous TFs are measured, whereas the TRANS assay evaluates changes in activities of exogenous, chimeric NR-Gal4 proteins. […] At the end of 24 hour incubation, total RNA was isolated using TriZol reagent (Invitrogen). The isolated RNA is then reverse-transcribed using oligo(dT) primer and Mo-MLV reverse transcriptase (Invitrogen) with DNAse I (Ambion) treatment for 30 min. The one-tenth of the produced cDNA was amplified by PCR using Taq DNA polymerase (Invitrogen) and two reporter sequence-specific primers. The PCR products were fluorescently labeled by primer extension with 6-arboxyfluorescein (6-FAM) 5'-labeled reporter sequence-specific primer (2 min at 95 C, 20 s at 68 C and 10 min at 72 C) and these products were digested with 5U of HpaI (New England Biolabs) for 2h at 37 C. The fragments were purified using Qiaquick PCR columns (Qiagen), analyzed on an ABI 3130xL genetic analyzer (Applied Biosystems) with peak positions identified by using a set of X-rhodamine (ROX)-labeled MapMarker1000 molecular weight standards (BioVentures). The raw capillary electrophoresis data was processed using Attagraph software (Attagene).
# Sequence of Hypoxia-inducible factor 1-alpha (Homo sapiens) (Q16665 whole entry, looked up): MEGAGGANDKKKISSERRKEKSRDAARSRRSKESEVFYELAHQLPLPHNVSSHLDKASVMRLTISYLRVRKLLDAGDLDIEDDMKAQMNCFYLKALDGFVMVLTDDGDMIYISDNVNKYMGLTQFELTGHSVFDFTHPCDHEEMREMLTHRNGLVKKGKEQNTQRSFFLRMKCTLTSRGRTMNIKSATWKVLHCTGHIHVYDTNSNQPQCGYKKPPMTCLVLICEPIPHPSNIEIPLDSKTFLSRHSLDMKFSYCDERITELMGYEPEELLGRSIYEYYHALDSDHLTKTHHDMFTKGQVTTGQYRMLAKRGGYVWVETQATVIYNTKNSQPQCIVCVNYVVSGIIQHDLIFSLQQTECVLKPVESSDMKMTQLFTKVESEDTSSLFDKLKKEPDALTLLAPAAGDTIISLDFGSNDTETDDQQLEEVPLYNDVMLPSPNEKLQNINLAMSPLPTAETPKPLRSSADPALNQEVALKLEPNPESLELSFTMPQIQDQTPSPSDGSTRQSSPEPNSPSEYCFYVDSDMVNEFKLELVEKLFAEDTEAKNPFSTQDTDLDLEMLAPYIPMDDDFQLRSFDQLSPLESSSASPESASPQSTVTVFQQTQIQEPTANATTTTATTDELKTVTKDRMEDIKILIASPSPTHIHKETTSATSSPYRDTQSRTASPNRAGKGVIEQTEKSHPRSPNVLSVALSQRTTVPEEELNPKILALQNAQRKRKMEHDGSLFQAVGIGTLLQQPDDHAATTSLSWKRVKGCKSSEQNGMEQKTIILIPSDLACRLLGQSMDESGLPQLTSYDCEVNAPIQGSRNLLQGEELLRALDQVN
Compound,outcome,AC50
CCCCCCOC(=O)CCC,inactive,–
CCc1ncc(C)[nH]1,inactive,–
C=C(C)C(=O)OCCOCCOCCOC(=O)C(=C)C,inactive,–
CCCC(=O)c1ccccc1,inactive,–
COc1cc(CCC(C)=O)ccc1O,inactive,–
CCOC(=O)COC(=O)c1cc(Oc2ccc(C(F)(F)F)cc2Cl)ccc1[N+](=O)[O-],inactive,–
C1=CC2C3C=CC(C3)C2C1 (stereo not given),inactive,–
O=C1OC(=O)c2c(Cl)c(Cl)c(Cl)c(Cl)c21,inactive,–
C=C1C[C@]23C[C@@]1(O)CC[C@H]2[C@@]12C=C[C@H](O)[C@@](C)(C(=O)O1)[C@H]2[C@@H]3C(=O)O,inactive,–
CCCCCCC(C)(C)S,inactive,–
CC(C)(C)CC(C)(C)c1ccc(OCCOCC[N+](C)(C)Cc2ccccc2)cc1,inactive,–
COC(=O)c1ccc([N+](=O)[O-])cc1,inactive,–
c1ccc2[nH]cnc2c1,inactive,–
O=c1[nH]c(=O)c2cn[nH]c2[nH]1,inactive,–
O=CN1CCOCC1,–,51.7 µM (active)
CCc1ccc(O)c(OC)c1,inactive,–
COc1ccccc1N=Nc1c(S(=O)(=O)O)cc2cc(S(=O)(=O)O)cc(NC(C)=O)c2c1O,inactive,–
CSc1c(Cl)c(Cl)c(Cl)c(Cl)c1Cl,inactive,–
C/C=C(\C)C(=O)OCCc1ccccc1,inactive,–
C=Cc1ccc(C(C)(C)C)cc1,inactive,–

Compound,outcome,AC50
C=C[Si]1(C)O[Si](C)(C=C)O[Si](C)(C=C)O[Si](C)(C=C)O1 (stereo not given),inactive,–
Nc1ccc(N)c2c1C(=O)c1ccccc1C2=O,inactive,–
CC(C)CCOC(=O)c1ccccc1,inactive,–
COS(=O)(=O)O,inactive,–
Cc1cccc(Nc2ccccc2)c1,inactive,–
O=C1OC[C@H](Cc2cccc(O)c2)[C@H]1Cc1cccc(O)c1,inactive,–
CCCCCCCC(=O)OCCCCCC,inactive,–
CCCCC(CC)COC(C)=O (stereo not given),inactive,–
CSCCC=O,inactive,–
CC(=O)OCCCc1ccccc1,inactive,–
O=C1c2ccccc2C(=O)c2c(O)ccc(O)c21,inactive,–
CC1(C)O[C@@H]2[C@@H](CO[C@@]3(COS(N)(=O)=O)OC(C)(C)O[C@@H]23)O1,inactive,–
C=CC(=O)OCCC#N,–,56.6 µM (active)
CS(=O)(=O)c1ccc(C2=C(c3ccccc3)C(=O)OC2)cc1,inactive,–
O=C(Nc1ccc2c(O)c(N=Nc3ccc(N=Nc4ccc(S(=O)(=O)O)cc4)cc3)c(S(=O)(=O)O)cc2c1)c1ccccc1,inactive,–
CC(C)=CCCC(C)CC(=O)O (stereo not given),inactive,–
CC1C2CC(CC2C2CCCC(O)C2)C1(C)C (stereo not given),inactive,–
CS(=O)(=O)c1ccc(Cl)cc1,inactive,–
CC(=O)c1ccccn1,inactive,–
Cc1ncc[nH]1,inactive,–
